Assay outcomes deposited in PubChem BioAssay by National Center for Advancing Translational Sciences (NCATS).
Most compounds without a hit are left out; they make up all but 2.4% or so of the library.
FEN1 inh-1: blocks human flap endonuclease 1; Potency, µM (highest dose often 114 µM), hits mostly inhibitors; P39748; 390,000 tested, 0.35% active; AID 588795; Recombinant FEN1 flap cleavage, fluorescence, 15 min; also: nearly all actives have a fitted effect of over 65% in size
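Nuclease activity of 10 nM FEN1 was measured after 15 min of room-temperature exposure to titrated compounds, by adding 50 nM flap substrate and reading plates at 0 and 15 min.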
Pol beta inh: blocks human DNA polymerase beta activity. Pol beta primer extension/strand displacement, fluorescence kinetic. Potency, µM (series often up to 114 µM), most hits filed as inhibitors. 340,000 tested, 1.3% active. AID 485314
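Kinetic readout of DNA synthesis with strand displacement by Pol beta. Compound and 10 nM enzyme sit 15 min at room temperature; 50 nM substrate starts the reaction, read immediately and at 10 min.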
Pol kappa inh-1: blocks human DNA polymerase kappa activity | purified Pol kappa, fluorescent DNA synthesis assay, 10 min | Potency, µM (top dose mostly 107 µM), usual class: inhibitors | 400,000 tested, 0.53% active | AID 588579
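50 nM final substrate added after 15 min RT preincubation of 10 nM Pol kappa with compound; fluorescence read at 0 and 10 min.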
POLI inh: DNA polymerase iota (human) inhibition. Q9UNA4. Pol iota fluorescent replication assay, 10 min. Potency, µM (series often up to 115 µM), hits mostly inhibitors. 390,000 tested, 1% active. AID 588590
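Pol iota at 10 nM preincubated 15 min with compounds at room temperature; reaction started with fluorescent substrate, 50 nM final. Fluorescence read kinetically at 0 and 10 min; buffer-only wells as negative control.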
Pol eta inh-1: blocks human DNA polymerase eta activity; Q9Y253; recombinant Pol eta, fluorescent DNA replication assay; Potency, µM (titrated, usually from 114 µM), hits mostly inhibitors; 390,000 tested, 1.2% active; AID 588591
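Pol eta at 10 nM preincubated with compounds 15 min at room temperature; reaction started with fluorescent substrate (50 nM final) and read kinetically at 0 and 10 min.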
WRN helicase inh-1: inhibitors of human WRN helicase; Q14191; WRN helicase unwinding, fluorescent forked duplex, kinetic; Potency, µM (doses to about 114 µM), hits mostly inhibitors; 360,000 tested, 0.46% active; AID 651768; also: nearly all actives have a fitted effect of over 55% in size
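WRN at 20 nM final was preincubated with compound for 15 min at room temperature; reaction started with 100 nM forked duplex oligonucleotide carrying fluorophore and quencher plus 2 mM ATP (final). Unwinding followed kinetically by red fluorescence (ex 525/em 598 nm).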
GALK confirm: galactokinase (human) inhibition, confirmation; shares compounds with Pol eta inh-1; purified GALK, Kinase-Glo ATP depletion luminescence; Potency, µM (series often up to 115 µM), most hits filed as inhibitors; 150 tested, 70% active; AID 2015
Redox cycling: generates H2O2 by redox cycling, flagging GALK artifacts; shares compounds with Pol eta inh-1; Phenol red-HRP H2O2 redox cycling, absorbance 600 nm; Potency, µM (highest dose often 115 µM), actives largely listed as inhibitors; 150 tested, 40% active
HEK293 tox: reduces HEK-293 cell viability in GALK counter-screen | shares compounds with Pol eta inh-1 | HEK-293 viability, ATP luminescence (CellTiter-Glo), 24/48 h | Potency, µM (titrated, usually from 46.1 µM), actives largely listed as inhibitors | 170 tested, 10% active | AID 2547
Pol kappa inh-2: confirmation of human DNA polymerase kappa inhibitors; shares compounds with Pol eta inh-1; Potency, µM, actives largely listed as inhibitors; 920 tested, 76% active; purified Pol-kappa, fluorescent strand-displacement substrate
Pol eta inh-2: confirmation of human DNA polymerase eta inhibitors; shares compounds with Pol eta inh-1; Pol eta primer extension, TAMRA/BHQ fluorescence, 10 min; Potency, µM, most hits filed as inhibitors; 2,600 tested, 64% active; AID 720502
FEN1 inh-2: confirmation of human FEN1 inhibitors | shares compounds with FEN1 inh-1 | FEN1 flap cleavage, TAMRA/BHQ2 fluorogenic DNA substrate | Potency, µM, hits mostly inhibitors | 880 tested, 79% active | AID 720498; also: nearly all actives have a fitted effect of over 60% in size
WRN helicase inh-2: confirmation of human WRN helicase inhibitors | WRN helicase DNA unwinding, fluorescence kinetic | shares compounds with WRN helicase inh-1 | 610 tested, 63% active | Potency, µM (top dose mostly 57.1 µM), hits mostly inhibitors; also: nearly all actives have a fitted effect of over 65% in size
TO DNA binding: DNA binding via thiazole orange displacement; Potency, µM (highest dose often 57.1 µM), hits mostly inhibitors; 610 tested, 10% active; shares compounds with WRN helicase inh-1; thiazole orange DNA binding displacement, fluorescence;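 also: drop in dye fluorescence marks compound binding to DNA; nearly all actives have a fitted effect of over 60% in size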
BLM counter: BLM helicase inhibition, WRN selectivity check; Potency, µM (top dose mostly 57.1 µM), most hits filed as inhibitors; Recombinant BLM helicase DNA unwinding, red fluorescence; 610 tested, 60% active; shares compounds with WRN helicase inh-1; also: nearly all actives have a fitted effect of over 60% in size
Large screens that a line does not name were inactive (follow-up assays come after a bar, where shown). Calls follow the shape of the dose curve; as a rule, active = well fitted curve in the direction sought with a large enough effect; inconclusive = small, poorly fitted or top-dose-only effect, or another doubt; inactive = no such curve, though single readings can be large; an effect the other way counts as inactive or inconclusive.

COC(=O)c1ccc(Cn2nnc3sc4c(c3c2=O)CCCC4)cc1	Pol beta inh inconclusive (no result: Pol eta inh-1, WRN helicase inh-1)
C=CCn1c(SCC(=O)c2ccc(O)c(O)c2)nnc1-c1cccc(C)c1	Pol kappa inh-1 44.7µM, POLI inh 79.4µM, Pol eta inh-1 15.8µM, WRN helicase inh-1 20µM (no result: Pol beta inh) | Pol eta inh-2 inconclusive | WRN helicase inh-2 8.57µM | TO DNA binding inactive | BLM counter inconclusive
O=C1CCC2=C1C1(CCCC1)N=C(Nc1nc3ccccc3o1)N2	none (no result: FEN1 inh-1, Pol beta inh, Pol kappa inh-1, POLI inh, Pol eta inh-1, WRN helicase inh-1) | HEK293 tox inactive
COC(=O)Cc1cc(=O)oc2cc(OC)ccc12	none
Cc1ccc(C(=O)/C=C/c2cc(Br)cc(Br)c2O)o1	FEN1 inh-1 inconclusive, Pol beta inh inconclusive, POLI inh inconclusive, Pol eta inh-1 50.1µM, WRN helicase inh-1 79.4µM | Pol eta inh-2 inconclusive | FEN1 inh-2 84.9
N=C1S/C(=C\c2ccc(-c3cccc(Cl)c3)o2)C(=O)N1c1nccs1	FEN1 inh-1 inconclusive, Pol beta inh 8.91µM, POLI inh inconclusive, Pol eta inh-1 10µM, WRN helicase inh-1 44.7µM | Pol kappa inh-2 23.8 | Pol eta inh-2 inconclusive | WRN helicase inh-2 21.5µM | TO DNA binding 17.1µM | BLM counter 7.64µM
O=C1NN(c2ccccc2)C(=O)/C1=C\c1coc2ccc(O)cc2c1=O	Pol beta inh inconclusive, Pol kappa inh-1 inconclusive, POLI inh inconclusive, Pol eta inh-1 inconclusive, WRN helicase inh-1 inconclusive | Pol eta inh-2 inconclusive | WRN helicase inh-2 inactive | TO DNA binding inactive | BLM counter inconclusive
COc1cccc(/C=C2/NC(=O)NC2=O)c1OCC(=O)Nc1ccccc1	none
O=C(NNc1cc(N2CCOCC2)nc(N2CCOCC2)n1)c1ccc([N+](=O)[O-])cc1	POLI inh 6.31µM, Pol eta inh-1 89.1µM | GALK confirm 23.7µM | Redox cycling 4.21µM | HEK293 tox inactive | FEN1 inh-2 inconclusive
O=C(Nc1cc(C(=O)Nc2ccccc2C(=O)O)cc(C(=O)Nc2ccccc2C(=O)O)c1)c1ccccc1	FEN1 inh-1 25.1µM, Pol kappa inh-1 inconclusive, POLI inh inconclusive, Pol eta inh-1 14.1µM, WRN helicase inh-1 39.8µM | Pol eta inh-2 30.1 | FEN1 inh-2 33.8
CC1CCCCC1NC(=O)COC(=O)c1ccc(S(=O)(=O)NCc2ccco2)cc1 (stereo not drawn)	Pol beta inh inconclusive, Pol kappa inh-1 inconclusive, POLI inh inconclusive, Pol eta inh-1 inconclusive
CC1(C)OC(=O)C2(Cc3cc(C(F)(F)F)ccc3N3CCCCC32)C(=O)O1 (stereo not drawn)	none (no result: Pol beta inh, Pol eta inh-1, WRN helicase inh-1)
CC1(C)CC(=O)C2=C(C1)NC(Nc1nc3ccccc3o1)=NC21CCCCC1	none | HEK293 tox inactive
Cc1[nH]c2ccccc2c1/C=N/NC(=O)c1ccccc1	none
CCC(C)NC(=O)c1cccc(NC(=O)c2nsc3ccccc23)c1 (stereo not drawn)	none (no result: WRN helicase inh-1)
CC1C=CC(C)C(C(=O)O)C1C(=O)O (stereo not drawn)	Pol beta inh 5.62µM, Pol kappa inh-1 39.8µM, POLI inh inconclusive, Pol eta inh-1 2.51µM, WRN helicase inh-1 inconclusive | Pol eta inh-2 5.36 | WRN helicase inh-2 13.6µM | TO DNA binding inactive | BLM counter 4.82µM
O=C(O)/C=C/C(=O)c1ccc2c(c1)CCc1ccccc1-2	FEN1 inh-1 inconclusive, POLI inh 1.58µM, Pol eta inh-1 35.5µM, WRN helicase inh-1 1.5µM (no result: Pol beta inh) | Pol eta inh-2 inconclusive | WRN helicase inh-2 inconclusive | TO DNA binding inactive | BLM counter 19.2µM
COc1cc([N+](=O)[O-])cc(/C=C2/SC(=S)N(Cc3ccccc3)C2=O)c1O	FEN1 inh-1 15.8µM, Pol beta inh 17.8µM, POLI inh 14.1µM, Pol eta inh-1 inconclusive, WRN helicase inh-1 2.67µM | Pol kappa inh-2 18.9 | Pol eta inh-2 42.6 | FEN1 inh-2 21.3 | WRN helicase inh-2 7.64µM | TO DNA binding 13.6µM | BLM counter 5.41µM
COc1ccc(-c2cc(-c3ccco3)[nH]c(=O)c2C#N)cc1	Pol beta inh inconclusive, Pol eta inh-1 inconclusive
Cc1cc(O)c(Oc2cc(C)cc(O)c2O)c(O)c1	FEN1 inh-1 50.1µM, Pol beta inh 3.55µM, Pol kappa inh-1 22.4µM, POLI inh 39.8µM, Pol eta inh-1 22.4µM, WRN helicase inh-1 28.2µM | Pol eta inh-2 37.9 | WRN helicase inh-2 19.2µM | TO DNA binding inactive | BLM counter 21.5µM
CCOc1cc(/C=C(\C#N)C(=O)Nc2cccc(C(=O)O)c2)ccc1OCc1ccccc1Cl	FEN1 inh-1 inconclusive, POLI inh inconclusive, Pol eta inh-1 56.2µM | Pol eta inh-2 inconclusive | FEN1 inh-2 inconclusive
O=C(N/N=C1/C(=O)c2cccc3cccc1c23)c1ccc(Cl)cc1	FEN1 inh-1 79.4µM, Pol beta inh inconclusive, Pol eta inh-1 8.91µM, WRN helicase inh-1 15.8µM | Pol eta inh-2 inconclusive | WRN helicase inh-2 6.07µM | TO DNA binding 19.2µM | BLM counter 2.15µM
COC(=O)c1ccc(-c2ccc(/C=N/N3C(=O)C4C5C=CC(CC5)C4C3=O)o2)cc1 (stereo not drawn)	Pol beta inh inconclusive
Cc1cc(C)c(S(=O)(=O)Nc2ccc(O)cc2)cc1C	none
